DAT uptake mod = human DAT dopamine uptake with cocaine, either direction | LLC-PK1 hDAT cells, [14C]-dopamine uptake with cocaine IC80; actives deviate in either direction | B-score at 10 µM | 1.3% of 110,000 active | AID 449768;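 active = Z score or B-score, a plate-position-corrected score, falls beyond the plate's 99.7% confidence bounds, in either direction; inactive = both scores lie inside the 99.7% bounds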;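 note: scored against the spread of the other compound wells on the same plate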
HePTP inh = blocks human HePTP tyrosine phosphatase. inhibition, % at 20 µM. AID 521. recombinant HePTP phosphatase activity, OD absorbance. 0.64% of 110,000 active; in the data active = inhibition above about 50%;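 note: plate controls were vehicle for no effect and reference inhibitor for full effect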
D1 mod = allosteric modulators of human D1 dopamine receptor. 5.9% of 58,000 active. P21728. AID 641. HEK293 D1, CRE-luciferase, dopamine EC30 potentiation; actives deviate in either direction. B-score at 10 µM;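 active = luminescence count or its row- and column-corrected plate score outside the 99.7% band of the plate's sample wells, on either side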
Target sequence (P21728 whole entry, looked up): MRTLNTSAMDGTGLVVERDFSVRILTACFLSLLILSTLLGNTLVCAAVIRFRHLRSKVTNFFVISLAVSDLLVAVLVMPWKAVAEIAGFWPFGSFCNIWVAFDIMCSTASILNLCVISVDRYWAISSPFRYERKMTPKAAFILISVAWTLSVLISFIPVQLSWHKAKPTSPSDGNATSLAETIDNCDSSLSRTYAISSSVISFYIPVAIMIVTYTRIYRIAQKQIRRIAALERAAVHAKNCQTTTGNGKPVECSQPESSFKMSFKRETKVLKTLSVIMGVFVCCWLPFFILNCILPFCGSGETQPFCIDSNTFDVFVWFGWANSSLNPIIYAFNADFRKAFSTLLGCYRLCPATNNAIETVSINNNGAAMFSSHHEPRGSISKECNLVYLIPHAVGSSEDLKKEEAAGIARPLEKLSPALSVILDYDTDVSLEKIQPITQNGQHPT
Calb biofilm kill = kills Candida albicans biofilms; C. albicans biofilm + clotrimazole, Alamar Blue; inhibition, % at 6 µM; 0.14% of 85,000 active; AID 834;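 active = inhibition above 20%; inactive = inhibition below 20%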;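 note: preformed 24 hr biofilms exposed to compound for 48 hr; 0% = biofilm without compound and 100% = blank killed by clotrimazole plus chlorhexidine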
PLAP act = activators of human placental alkaline phosphatase. P05187. purified PLAP enzyme, luminescent substrate read-out; active compounds read high. activation fold at 20 µM. 1.2% of 96,000 active. AID 696; in the data active = activation fold above about 2
TNAP act DEA = activates human TNAP at intermediate phosphate acceptor concentration | 64,000 tested, under 10 active | purified TNAP, CDP-star luminescence, 100 mM DEA, 30 min; active compounds read high; scale: 0 levamisole-inhibited, 1 vehicle-only enzyme | P05186 | activation factor at 20 µM;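 active = activation factor of at least 2 at 20 µM, relative to controls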
Starred values were filed as active, the others as inactive; · = no result given; ! = a repeat was not active. Only a selection was taken, and hits are over-represented in it overall.

SMILES	DAT uptake mod	HePTP inh	D1 mod	Calb biofilm kill	PLAP act	TNAP act DEA
O=C(CNC1CCCCC1)Nc1c2c(nc3ccccc13)CCC2	·	-1.6	·	·	·	·
CC(C)c1ccc(NC(=O)CN(Cc2ccccc2)S(C)(=O)=O)cc1	3*	·	·	2.7	·	·
COc1ccccc1NC(=O)Cn1cnc2sc(C(=O)NCc3ccco3)c(C)c2c1=O	1.89*	8.7	-0.207	6.5	1	0.9
CCC(=O)c1ccc(N2CCN(S(=O)(=O)c3ccccc3)CC2)c(F)c1	·	-5.7	·	·	·	·
COc1ccc(C(=O)Nc2ccccc2)cc1NS(=O)(=O)c1ccc(C(C)(C)C)cc1	·	6.9	·	·	·	·
CCOc1ccc(-c2nc(CSc3nnc(C)s3)cs2)cc1OC	1.76	·	·	·	2.1*	·
O=C(CSc1ncnc2nc[nH]c12)N1CCN(c2ccccc2)CC1	0.851	7.9	0.0385	5.9	1.4	0.9
O=C(CS(=O)(=O)c1c[nH]c2ccccc12)Nc1ccc2c(c1)OCCO2	1.17	3.4	0.777	4.6	1	0.9
CCN1CCCC1CNC(=O)CSc1cc(=O)n(CC)c2ccccc12 (stereo not drawn)	-0.698	-2.1	-0.841	1.0	1.2	0.9
COc1cccc(C(=O)Nc2ccc(Cc3ccncc3)cc2)c1	·	-10.4	·	·	·	·
CCN1CCN(CCNC(=O)c2ccc(CS(=O)(=O)c3ccccc3C)o2)CC1	-0.242	-0.3	0.376	8.2	1.6	0.9
CC(C)CC(=O)NC(NC(=O)CC(C)C)c1ccc(Br)cc1	·	7.8	·	·	·	·
COCCN1C(=O)c2oc3ccccc3c(=O)c2C1c1ccc(OC)c(OC)c1 (stereo not drawn)	-0.864	-1.9	·	-1.2	·	0.9
COC(=O)c1c(NC(=O)/C=C/c2cccc([N+](=O)[O-])c2)sc2c1CCCC2	·	-15.5	·	·	·	·
CCN1CCC2(CC1)C(C#N)=C(N)Oc1c2sc2nc(C)cc(C)c12	0.039	-3.2	-2.97	8.1	1.6	0.9
CCOc1ccc(N(CC(=O)NC(C)C)S(=O)(=O)c2ccc(SC)cc2)cc1	·	-16.9	·	·	·	·
NC(=O)C1CCN(c2ncnc3c(-c4ccccc4)nsc23)CC1	-7.19*	-2.1	-0.393	8.2	0.9	0.9
O=C(Cn1cc2c(n1)CCCC2)NCCCN1CCN(Cc2ccccc2)CC1	0.617	-8.9	1.18	5.4	1.3	1
CCCCCn1c(SCCCC)nc2c1c(=O)[nH]c(=O)n2C	-0.674	10.2	19.6*	7.0	1	0.8
Cc1ccc(NC(=S)NNC(=O)Cn2nc([N+](=O)[O-])cc2C)cc1	-0.506	·	·	·	2*	·
Cc1cc(C)c(OCC(=O)Nc2nnn(C)n2)c(Br)c1	-1.15	13.3	0.037	5.9	·	0.9
Cc1ccc(OCC(=O)Nc2nnn(C)n2)c(C)c1	-2.56*	-0.7	-1.98	9.8	1	0.9
CCO/N=C(\C)c1c(O)c(CC)c(-c2ccccc2)n(-c2ccccc2)c1=O	2.74*	·	·	4.5	·	·
COCCn1c(C)cc(C(=O)COC(=O)c2cc3c(s2)CCC3)c1C	0.974	4.5	-0.532	6.0	1.6	0.9
Cc1ccc(N=C2NC(=O)/C(=C/c3cccc(O)c3)S2)cc1Cl	·	59.6*	·	·	·	·
SMILES	DAT uptake mod	HePTP inh	D1 mod	Calb biofilm kill	PLAP act	TNAP act DEA
Cc1cccn2c(=O)c3cc(C#N)c(=NC(=O)c4ccncc4)n(CCCOC(C)C)c3nc12	2.36*	13.0	-0.154	7.8	1.7	1
Cc1ccnc(NC(=O)CCCOc2cc(=O)n(C)c3ccccc23)c1	0.796	-8.6	-3.3*	·	1	1
O=C(NC(=S)Nc1ccccc1)c1ccc(Cl)cc1	·	-14.2	·	·	·	·
CC(C)(C)c1ccc(C(=O)NC2CCCC2)cc1	·	-0.2	·	·	·	·
Cc1nc(-c2cccc(NS(=O)(=O)c3cccc4ccccc34)c2)cs1	3.5*	·	·	-1.6	1.5	·
COc1cc2c(cc1NC(=O)Cc1ccc(Cl)cc1)oc1ccccc12	·	1.3	·	·	·	·
Cc1nc2ccccc2c2nc(N)nn12	0.0265	·	·	8.1	·	·
CCOC(=O)C1=C(O)CSC1=Nc1ccc(OC)cc1	·	7.1	·	·	·	·
CN1/C(=C\C(=O)c2cccs2)Sc2ccccc21	0.0837	5.0	-4.76*	6.0	1	0.9
COc1ccc(-c2csc(N3CCN(C(=O)c4ccccc4)CC3)n2)cc1	-0.656	·	·	9.9	·	·
CCOC(=O)c1ccc(N2NC(=O)/C(=C/c3ccc(OC)c(Br)c3)C2=O)cc1	·	54.9*	·	·	·	·
O=C(Nc1ccncc1)c1ccc([N+](=O)[O-])cc1	·	4.5	·	·	·	·
COC(=O)C1=C(C)NC(=O)/C1=C\c1ccc(Br)cc1	·	66.7*	·	·	·	·
CCn1c(C)nc2cc(C(=O)NNS(=O)(=O)c3c(C)c(C)cc(C)c3C)ccc21	1.64	·	·	8.8	2*	·
COc1ccccc1NC(=S)NNC(=O)c1nn(C)cc1Cl	-0.146	·	·	·	1.9	·
CCOC(=O)C1=C(c2ccccc2)N=c2s/c(=C\c3cccc(O)c3)c(=O)n2C1c1cccc(OC)c1OC (stereo not drawn)	·	4.7	·	·	·	·
Cc1ccc(C(C)C)c(OCC(=O)Nc2ccc(F)c([N+](=O)[O-])c2)c1	·	-7.9	·	·	·	·
CN1/C(=C/C(=O)c2cccs2)Sc2ccccc21	0.123	·	·	0.1	0.7	·
Clc1ccc2nc(N3CCCCC3)[nH]c2c1	1.65	4.4	-4.95*	10.0	0.9	0.9
CC(CCc1ccco1)NC(=O)c1cc2c(-c3ccccc3F)nn(C)c2s1 (stereo not drawn)	2.93*	2.3	0.246	12.0	1.6	1
O=C(C1CC1)N1CCc2cc(S(=O)(=O)N3CCCc4ccccc43)ccc21	0.292	6.5	0.0811	10.7	0.7	0.9
COc1ccccc1N1CCN(CC(O)c2ccc3cc[nH]c3c2)CC1 (stereo not drawn)	-1.15	5.9	-2.63*	8.5	0.9	0.8
O=C(NCc1ccco1)c1ccc2c(=O)n(Cc3ccco3)c(SCC(=O)N3CCCC3)nc2c1	2.2*	28.0	0.235	7.0	1.3	0.8
COc1ccc(C(CC(=O)C(C)C)C2C(=O)c3ccccc3C2=O)cc1 (stereo not drawn)	·	-7.7	·	·	·	·
Cn1cc(S(=O)(=O)CC(=O)Nc2ccc3c(c2)OCCO3)c2ccccc21	1.64	2.9	0.11	22.5*	·	0.9
SMILES	DAT uptake mod	HePTP inh	D1 mod	Calb biofilm kill	PLAP act	TNAP act DEA
CCOC(=O)N1CCC(NC(=O)CSCc2nc(-c3sccc3C)oc2C)CC1	2.77*	-5.1	1.78	7.9	1.5	1
COc1cc(C(c2c(C)[nH][nH]c2=O)c2c(C)[nH][nH]c2=O)ccc1OS(=O)(=O)c1ccc(C)cc1	-0.142	·	·	3.5	2.9*	·
CCOc1cc(/C=C2/C(=O)NN(c3ccc(I)cc3)C2=O)ccc1O	·	89.9*	·	·	·	·
C/C(Cl)=C/Cn1c(SCC(C)C)nc2c1c(=O)[nH]c(=O)n2C	0.23	-5.1	14.2*	0.3	1	1
CC1(C)Cc2c(sc3c2c(=N)n(Cc2ccco2)c(=O)n3CC(=O)Nc2ccc(Cl)cc2)CO1	2.04*	3.9	·	1.6	1.7	0.9
COc1ccc(-c2csc(N3C(=N)SCC3=O)n2)cc1	1.85*	·	·	·	1.5	·
Cc1ccc(OCCn2cc(/C(N)=N/O)c3ccccc32)cc1C	0.112	4.6	-3.09*	10.3	1	0.9
Cc1cccc(NC(=O)C23CCC(C)(C2Br)C3(C)C)c1 (stereo not drawn)	-8.54*	·	·	·	0.8	·
